Source: PubChem BioAssay (NCI)
Compounds without any hit were thinned out: in the full panel of roughly 83,000, 20% have a hit.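 Values shown are percent growth following 48 h exposure of cells in 96-well plates to a single concentration of compound; below 10 was considered active.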 A number with no mark means an inactive call. Calls of active or inactive are those of the source.

Assays:
Assay in all cases: NCI-60 one-dose screen, 48 h (100 = growth as untreated, 0 = no growth, -100 = all killed)
Settings in all cases: 10 µM unless noted
NCI-H23 lung = tested on: NCI-H23 lung
NCI-H226 lung = tested on: NCI-H226 lung
NCI-H322M lung = tested on: NCI-H322M lung
HOP-62 NSCLC = tested on: HOP-62 NSCLC
NCI-H460 lung = tested on: NCI-H460 lung
HOP-92 NSCLC = tested on: HOP-92 NSCLC
NCI-H522 lung = tested on: NCI-H522 lung
A549/ATCC NSCLC = tested on: A549/ATCC NSCLC
786-0 renal = tested on: 786-0 renal
COLO 205 colon = tested on: COLO 205 colon
DU-145 prostate = tested on: DU-145 prostate
K-562 leukemia = tested on: K-562 leukemia
MALME-3M melanoma = tested on: MALME-3M melanoma
MDA-MB-231 breast = tested on: MDA-MB-231 breast
RXF 393 renal = tested on: RXF 393 renal
SF-268 CNS = tested on: SF-268 CNS
SF-295 CNS = tested on: SF-295 CNS
SF-539 CNS = tested on: SF-539 CNS
UACC-257 melanoma = tested on: UACC-257 melanoma
M14 melanoma = tested on: M14 melanoma

| SMILES | growth (NCI-H23 lung) | growth (NCI-H226 lung) [%] | growth (NCI-H322M lung) [%] | growth (HOP-62 NSCLC) [%] | growth (NCI-H460 lung) | growth (HOP-92 NSCLC) | growth (NCI-H522 lung) | growth (A549/ATCC NSCLC) [%] | growth (786-0 renal) [%] | growth (COLO 205 colon) | growth (DU-145 prostate) [%] | growth (K-562 leukemia) [%] | growth (MALME-3M melanoma) | growth (MDA-MB-231 breast) | growth (RXF 393 renal) [%] | growth (SF-268 CNS) [%] | growth (SF-295 CNS) | growth (SF-539 CNS) | growth (UACC-257 melanoma) [%] | growth (M14 melanoma) [%] |
| --- | --- | --- | --- | --- | --- | --- | --- | --- | --- | --- | --- | --- | --- | --- | --- | --- | --- | --- | --- | --- |
| CCN(C(=O)N1CCN(c2cc3c(cc2F)c(=O)c(C(=O)O)cn3C2CC2)CC1)c1nc(-c2ccc(Cl)cc2)cs1 | 3.93% (active) | 11.9 | 11 | 14.2 | 8.51% (active) | -19.2% (active) | 1.67% (active) | 12.9 | 12.7 | 0.749% (active) | 23.5 | 12.7 | 6.66% (active) | -21.5% (active) | 18.2 | 21.8 | -0.18% (active) | 11.8% | 12.9 | 23 |
| CCOc1ccc(NC(=O)CSc2oc(-c3ccccc3)nc2S(=O)(=O)c2ccc(F)cc2)cc1 | 65.8% | 80.2 | 75.5 | 58.2 | 53.9% | 31.1% | 67.8% | 46 | 45.5 | 93.2% | 89.8 | 65.9 | 78.3% | 64.2% | 77.6 | 60.2 | 50% | 6.59% (active) | 70.1 | 86.9 |
| OCCOCCN(Cc1ccccn1)Cc1cc(I)cc(I)c1O | 90.2% | 83.1 | 82.9 | 84.9 | 59.5% | 90.2% | 74.4% | 88.5 | 85.2 | 107% | 87.8 | 107 | 87.8% | 96% | 81.1 | 81.4 | 59.3% | 90.8% | 104 | 81.1 |
| O=C1Nc2ccccc2[C@]12CC(c1ccccc1)=NN2 | 64.3% | 77.7 | 59.6 | 59.6 | 21.5% | 30.8% | 39.4% | 44.3 | 50.7 | 3.6% (active) | 74.5 | 21.8 | 37.2% | 53.4% | 73.3 | 47.5 | 45.6% | 28.4% | 67.8 | 25.8 |
| Cc1nc(-c2ccccc2)cc2c(O)c(C(=O)NN)[nH]c(=O)c12 | 103% | 104 | 92.7 | 107 | 106% | 85.6% | 94.3% | 102 | 108 | 117% | 115 | 104 | 229% | 102% | 101 | 96.2 | 111% | 100% | 118 | 101 |
| COc1cc(CNS(=O)(=O)c2ccc(C)cc2)ccc1OCc1cn(-c2ccc(F)cc2)nn1 | 79.6% | 71.4 | 102 | 102 | 103% | 86.4% | 75.8% | 93.8 | 97.2 | 88% | 95.9 | 65.3 | 94.9% | 91% | 93.2 | 91.8 | 90.1% | 89.3% | 89.9 | 97.1 |
| O=C(CCC(=O)N/N=C/c1ccccc1O)N/N=C/c1ccccc1O | 61.2% | 61.8 | 29.3 | 36.2 | 44.4% | 57.1% | 51.8% | 62.6 | 69.7 | 35.4% | 48.4 | 40.4 | 62.5% | 49% | 58.9 | 33.2 | 89.6% | 30% | 76 | 36.4 |
| N#CCSc1nnc2n(Cc3ccccc3)c(=O)c3c4c(sc3n12)CCCC4 | 105% | 102 | 102 | 91.9 | 108% | 71.3% | 104% | 80.4 | 76.3 | 106% | 107 | 70.5 | 99.5% | 98.8% | 83 | 98 | 102% | 104% | 98.9 | 109 |
| CC1=Nc2cnc(Nc3ccc(OCCN4CCCC4)cc3)nc2Nc2ccccc21 | 80.4% | 77.8 | 44.6 | 86.4 | 64.2% | 43.2% | 73.9% | 86.5 | 54 | 72.2% | 56.1 | 39.6 | 68% | 59.7% | 36 | 63.9 | 85.6% | 68.6% | 89.3 | 52.6 |
| C=C(C)[C@@H]1CC[C@]2(C(=O)OC)CC[C@]3(C)[C@H](CC[C@@H]4[C@@]5(C)C/C(=C/NC(N)=S)C(=O)C(C)(C)[C@@H]5CC[C@]43C)[C@@H]12 | 80.4% | 86.3 | 101 | 97.5 | 88.9% | 90.4% | 88.2% | 76.5 | 108 | 110% | 86.3 | 73.6 | 119% | 98.5% | 99.8 | 95.8 | 99.4% | 85.6% | 100 | 87.9 |
| C=C1C(=O)O[C@H]2[C@H]1CC/C(COC(=O)NCc1cc[nH]c1)=C\CC[C@@]1(C)O[C@@H]21 | 85.8% | 68.5 | 89.5 | 87.3 | 68.5% | 37.2% | -8.14% (active) | 86.7 | 49.5 | 31.2% | 12.4 | 16.6 | 84.2% | 35.4% | 31.1 | 64.9 | 83.5% | 50.8% | 59.1 | 32.7 |
| Cc1cccnc1NC(=S)Nc1ncccc1C | 99.2% | 100 | 107 | 109 | 107% | 109% | 88.9% | 110 | 90.1 | 116% | 113 | 65.3 | 113% | 112% | 92.3 | 108 | 81.2% | 107% | 116 | 102 |
| COc1ccc(/C=N/NC(=O)CCN2c3ccccc3Sc3ccccc32)cc1 | 75.6% | 86.5 | 83.4 | 75.3 | 85.4% | 62.7% | 62.1% | 77.6 | 91.5 | 88.5% | 102 | 24 | 71.7% | 76.6% | 66.6 | 96.7 | 68.8% | 85.2% | 99.8 | 65.4 |
| CCCCCCC1(C)NCCO1 (stereo not given) | 99.1% | 103 | 87.3 | 105 | 106% | 102% | 100% | 99.4 | 102 | 102% | 111 | 104 | 105% | 104% | 118 | 93.6 | 102% | 110% | 99 | 104 |
| COc1ccc(-c2nnc(-c3ccc4c(c3)nc(-c3ccncc3)n4C3CCCCC3)o2)cc1 | 72.8% | 63.6 | 82 | 67.7 | 73.7% | 44.8% | 61.4% | 59.2 | 66.3 | 59.2% | 68.5 | 43.3 | 82% | 63.8% | 69.7 | 66.7 | 67.7% | 70.3% | 77.6 | 70.5 |
| CN1C(=O)N(C)C2Nn3c(s/c(=C\c4ccc(C(F)(F)F)cc4)c3=O)=NC21 (stereo not given) | 99.4% | 96.3 | 101 | 115 | 107% | 110% | 93.4% | 104 | 105 | 118% | 109 | 93.3 | 107% | 91.7% | 95.7 | 96.9 | 101% | 97.3% | 111 | 110 |
